Test results reported in PubChem BioAssay AID1159580 (chemical genetic matrix, 2015).
Where “and” joins values, the source holds several entries; their conditions need not be identical. Equal values may be shown once. The whole screen tested about 5,500 compounds, of which about 2,000 (36%) were called active. About 18% were inconclusive and are not listed. Cut-off read from the data, not from the text of the source: active = normalized growth mostly below about 0.91 (no sharp cut-off); inconclusive = no clear call, values can overlap the other calls; inactive = mostly above about 0.92. The list shows a part of the results.

Test: chemical genetic growth profiling, strain panel (AID 1159580);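 note: tested at 20 µM; growth read once vehicle control cultures reached saturation at 30 °C; 1 = growth at the plate median or of vehicle wells; lower values mean less growth of the strain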
Conditions: S. cerevisiae deletion strains, growth OD

Measured: normalized growth

COP(=S)(OC)Oc1ccc([N+](=O)[O-])cc1
inactive: locus YAL013W, strain DEP1, stronger effect = lower value 1.03 | locus YAL021C, strain ccr4, stronger effect = lower value 1.01 | locus YAL026C, strain drs2, stronger effect = lower value 0.995 | locus YAL030W, strain snc1, stronger effect = lower value 1 | locus YBL061C, strain skt5, stronger effect = lower value 1 | locus YBR009C, strain hhf1, stronger effect = lower value 0.995 | locus YBR021W, strain FUR4, stronger effect = lower value 1.01 | locus YBR023C, strain chs3, stronger effect = lower value 0.994 | locus YBR171W, strain sec66, stronger effect = lower value 0.994 | locus YBR229C, strain ROT2, stronger effect = lower value 0.96 | locus YBR231C, strain swc5, stronger effect = lower value 0.988 | locus YBR279W, strain paf1, stronger effect = lower value 1 | locus YCL011C, strain gbp2, stronger effect = lower value 0.992 | locus YCL016C, strain dcc1, stronger effect = lower value 0.99 | locus YCL029C, strain bik1, stronger effect = lower value 0.975 | locus YCL061C, strain MRC1, stronger effect = lower value 0.991 | locus YCL069W, strain vba3, stronger effect = lower value 0.996 | locus YCR088W, strain abp1, stronger effect = lower value 0.99 | locus YDL005C, strain med2, stronger effect = lower value 0.991 | locus YDL035C, strain GPR1, stronger effect = lower value 0.988 | locus YDL040C, strain nat1, stronger effect = lower value 0.993 | locus YDL074C, strain BRE1, stronger effect = lower value 0.949 | locus YDL101C, strain DUN1, stronger effect = lower value 0.973 | locus YDL134C, strain PPH21, stronger effect = lower value 0.988 | locus YDL185W, strain tfp1, stronger effect = lower value 0.958 | locus YDL192W, strain arf1, stronger effect = lower value 0.972 | locus YDR001C, strain nth1, stronger effect = lower value 1 | locus YDR069C, strain doa4, stronger effect = lower value 0.956 | locus YDR101C, strain arx1, stronger effect = lower value 0.984 | locus YDR137W, strain rgp1, stronger effect = lower value 0.885 | locus YDR150W, strain NUM1, stronger effect = lower value 0.975 | locus YDR159W, strain sac3, stronger effect = lower value 0.981 | locus YDR162C, strain NBP2, stronger effect = lower value 0.978 | locus YDR195W, strain ref2 1 | locus YDR297W, strain sur2, stronger effect = lower value 0.996 | locus YDR318W, strain mcm21, stronger effect = lower value 0.98 | locus YDR334W, strain swr1, stronger effect = lower value 0.998 | locus YDR335W, strain msn5, stronger effect = lower value 1.01 | locus YDR388W, stronger effect = lower value 0.983 | locus YDR392W, strain spt3, stronger effect = lower value 0.922 | locus YDR502C, strain sam2, stronger effect = lower value 0.971 | locus YEL003W, strain gim4, stronger effect = lower value 0.996 | locus YEL037C, strain rad23, stronger effect = lower value 0.999 | locus YEL061C, strain CIN8 (second series), stronger effect = lower value 1 | locus YEL061C, strain CIN8, stronger effect = lower value 0.976 | locus YER015W, strain faa2, stronger effect = lower value 0.996 | locus YER016W, strain bim1, stronger effect = lower value 0.997 | locus YER110C, stronger effect = lower value 0.963 | locus YER111C, strain swi4, stronger effect = lower value 1 | locus YER155C, strain BEM2 (second series), stronger effect = lower value 0.94 | locus YER155C, strain BEM2, stronger effect = lower value 1.01 | locus YER167W, strain BCK2, stronger effect = lower value 0.979 | locus YFR010W, strain ubp6, stronger effect = lower value 0.999 | locus YGL078C, strain dbp3, stronger effect = lower value 0.985 | locus YGL086W, strain mad1, stronger effect = lower value 0.994 | locus YGL167C, strain pmr1, stronger effect = lower value 0.992 | locus YGL173C, strain kem1, stronger effect = lower value 0.99 | locus YGL227W, strain vid30, stronger effect = lower value 0.993 | locus YGL240W, strain doc1, stronger effect = lower value 0.987 | locus YGL248W, strain PDE1, stronger effect = lower value 0.966 | locus YGL253W, strain hxk2, stronger effect = lower value 0.999 | locus YGR078C, strain PAC10, stronger effect = lower value 0.989 | locus YGR135W, strain pre9, stronger effect = lower value 0.976 | locus YGR229C, strain SMI1, stronger effect = lower value 0.99 | locus YGR252W, strain gcn5, stronger effect = lower value 0.968 | locus YHR013C, strain ard1, stronger effect = lower value 1.02 | locus YHR027C, strain rpn1, stronger effect = lower value 0.987 | locus YHR030C, strain SLT2, stronger effect = lower value 0.998 and 0.993 | locus YHR079C, strain IRE1 (second series), stronger effect = lower value 0.984 | locus YHR079C, strain IRE1, stronger effect = lower value 0.988 | locus YHR094C, strain hxt1, stronger effect = lower value 0.987 | locus YHR129C, strain ARP1, stronger effect = lower value 0.978 | locus YHR142W, strain chs7, stronger effect = lower value 0.965 | locus YHR200W, strain rpn10, stronger effect = lower value 0.987 | locus YIL066C, strain RNR3, stronger effect = lower value 0.967 | locus YIL073C, strain SPO22, stronger effect = lower value 0.993 | locus YIL125W, strain kgd1, stronger effect = lower value 0.971 | locus YIR030C, strain dcg1, stronger effect = lower value 0.98 | locus YJL092W, strain hpr5, stronger effect = lower value 0.996 | locus YJL095W, strain BCK1 (second series), stronger effect = lower value 0.993 | locus YJL095W, strain BCK1, stronger effect = lower value 0.974 and 1.01 | locus YJL115W, strain asf1, stronger effect = lower value 0.986 | locus YJL129C, strain trk1, stronger effect = lower value 0.988 | locus YJL134W, strain LCB3, stronger effect = lower value 0.984 | locus YJL154C, strain vps35, stronger effect = lower value 1 | locus YJL164C, strain tpk1, stronger effect = lower value 0.99 | locus YJL166W, strain qcr8, stronger effect = lower value 0.983 | locus YJL168C, strain set2, stronger effect = lower value 0.982 | locus YJL187C, strain SWE1 (second series), stronger effect = lower value 0.983 | locus YJL187C, strain SWE1, stronger effect = lower value 1.02 | locus YJR043C, strain POL32, stronger effect = lower value 0.983 | locus YJR066W, strain TOR1, stronger effect = lower value 0.953
